Reference: PubChem BioAssay (NCI)
About 83,000 compounds went through this panel and 20% of them were active in at least one assay; those are over-represented in the sample as a whole.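 96-well plates, one dose, 48 hours. Percent growth reported; active if below 10.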 The source made the active and inactive calls.

Legend:
Test in all cases: NCI-60 one-dose screen, 48 h (100 = growth as untreated, 0 = no growth, -100 = all killed)
Conditions in all cases: 10 µM unless noted
SR leukemia = system: SR leukemia
RPMI-8226 leukemia = system: RPMI-8226 leukemia
OVCAR-5 ovarian = system: OVCAR-5 ovarian
OVCAR-4 ovarian = system: OVCAR-4 ovarian
SK-OV-3 ovarian = system: SK-OV-3 ovarian
IGROV1 ovarian = system: IGROV1 ovarian
OVCAR-3 ovarian = system: OVCAR-3 ovarian
HS 578T breast = system: HS 578T breast
NCI/ADR-RES ovarian = system: NCI/ADR-RES ovarian
T-47D breast = system: T-47D breast
BT-549 breast = system: BT-549 breast
MDA-MB-435 melanoma = system: MDA-MB-435 melanoma
SW-620 colon = system: SW-620 colon
MCF7 breast = system: MCF7 breast
HCT-116 colon = system: HCT-116 colon
HCC-2998 colon = system: HCC-2998 colon
KM12 colon = system: KM12 colon
OVCAR-8 ovarian = system: OVCAR-8 ovarian

Measured: growth

COc1ccc(/C=C\c2cc(OC)c(OC)c(OC)c2)cc1OCC(=O)Nc1ccc2nc(C)sc2c1
inactive: SR leukemia 12.2% | OVCAR-5 ovarian 112% | OVCAR-4 ovarian 43% | SK-OV-3 ovarian 78.5% | IGROV1 ovarian 25.2% | OVCAR-3 ovarian 41.6% | HS 578T breast 36.4% | BT-549 breast 38% | SW-620 colon 38% | MCF7 breast 20.6% | HCT-116 colon 23.4% | HCC-2998 colon 86.1% | KM12 colon 19%
active: RPMI-8226 leukemia -8.5% | NCI/ADR-RES ovarian 0.808% | T-47D breast 6.4% | MDA-MB-435 melanoma -3.48%

C=C(C)C(=O)Nc1ccc(NC(C)C)cc1
inactive: SR leukemia 96.6% | OVCAR-8 ovarian 93.5% | OVCAR-5 ovarian 117% | OVCAR-4 ovarian 111% | SK-OV-3 ovarian 109% | IGROV1 ovarian 120% | OVCAR-3 ovarian 121% | HS 578T breast 141% | NCI/ADR-RES ovarian 112% | T-47D breast 100% | BT-549 breast 156% | MDA-MB-435 melanoma 117% | SW-620 colon 105% | MCF7 breast 146% | HCT-116 colon 105% | KM12 colon 109%

CCCCN(CCCC)CCCn1c(-c2ccccc2)ccc1-c1ccccc1
active: RPMI-8226 leukemia -2.32%
inactive: SR leukemia 42.7% | OVCAR-5 ovarian 73.4% | OVCAR-4 ovarian 37% | SK-OV-3 ovarian 81.3% | IGROV1 ovarian 64.5% | OVCAR-3 ovarian 59.2% | HS 578T breast 82.7% | NCI/ADR-RES ovarian 65.1% | T-47D breast 67.4% | BT-549 breast 74.1% | MDA-MB-435 melanoma 85.7% | SW-620 colon 65.1% | MCF7 breast 58.4% | HCT-116 colon 34.1% | HCC-2998 colon 59.9% | KM12 colon 61.7%

O=C1c2cc3c(cc2-c2c1c1ccc(F)cc1c(=O)n2C[C@H](O)[C@H](O)[C@H](O)CO)OCO3
active: SR leukemia -8.53% | RPMI-8226 leukemia -12.9% | OVCAR-5 ovarian -20.6% | OVCAR-4 ovarian 5.07% | SK-OV-3 ovarian -30.3% | IGROV1 ovarian 7.16% | OVCAR-3 ovarian -17% | HS 578T breast -8.24% | NCI/ADR-RES ovarian -23.8% | T-47D breast -14.8% | BT-549 breast -11.3% | MDA-MB-435 melanoma -75.6% | SW-620 colon 1.12% | MCF7 breast 0.35% | HCT-116 colon 9.02% | HCC-2998 colon -50.2% | KM12 colon 3.9%

Cc1cc(Nc2ccc(C)c(Cl)c2)n2nc(C(F)(F)F)nc2n1
active: OVCAR-4 ovarian -62.7% | T-47D breast -0.705%
inactive: SR leukemia 60.6% | RPMI-8226 leukemia 51.6% | OVCAR-5 ovarian 55.4% | IGROV1 ovarian 15.1% | OVCAR-3 ovarian 15.2% | HS 578T breast 28.7% | BT-549 breast 69.6% | MDA-MB-435 melanoma 34.5% | SW-620 colon 40.6% | MCF7 breast 77.9% | HCT-116 colon 18.5% | HCC-2998 colon 74.5% | KM12 colon 62%

O=C(NCCN1CCOCC1)Nc1ccc(-c2cc3c(Nc4ccc(Oc5cccc(C(F)(F)F)c5)c(Cl)c4)ncnc3s2)cc1
active: SR leukemia 4.83% | RPMI-8226 leukemia -14.8% | HS 578T breast -3.09% | T-47D breast -1.15% | MDA-MB-435 melanoma 1.05% | SW-620 colon -46.8% | MCF7 breast -2.16% | HCT-116 colon -13% | HCC-2998 colon 5.37% | KM12 colon -65%
inactive: OVCAR-5 ovarian 36.2% | OVCAR-4 ovarian 39.2% | SK-OV-3 ovarian 24.5% | IGROV1 ovarian 28.3% | OVCAR-3 ovarian 41.1% | NCI/ADR-RES ovarian 77.2% | BT-549 breast 40%

O=C(CCl)Oc1ccc(-c2ccccc2)c(Br)c1
inactive: SR leukemia 96.9% | RPMI-8226 leukemia 106% | OVCAR-5 ovarian 107% | OVCAR-4 ovarian 105% | IGROV1 ovarian 112% | OVCAR-3 ovarian 108% | HS 578T breast 108% | NCI/ADR-RES ovarian 103% | T-47D breast 103% | BT-549 breast 104% | MDA-MB-435 melanoma 104% | SW-620 colon 104% | MCF7 breast 103% | HCT-116 colon 108% | HCC-2998 colon 109% | KM12 colon 104%

COC(=O)c1ccc(Cn2cnc3c(N)ncnc32)cc1
inactive: SR leukemia 104% | RPMI-8226 leukemia 104% | OVCAR-8 ovarian 112% | OVCAR-5 ovarian 115% | IGROV1 ovarian 126% | OVCAR-3 ovarian 118% | HS 578T breast 95.4% | NCI/ADR-RES ovarian 110% | T-47D breast 106% | BT-549 breast 119% | MDA-MB-435 melanoma 123% | SW-620 colon 109% | MCF7 breast 98.3% | HCT-116 colon 104% | HCC-2998 colon 105% | KM12 colon 117%

FC(F)(F)c1nc2c(NCc3ccc(-c4ccccc4)cc3)cccc2[nH]1
active: SR leukemia 7.78%
inactive: RPMI-8226 leukemia 45% | OVCAR-5 ovarian 96.1% | OVCAR-4 ovarian 88.9% | SK-OV-3 ovarian 89.1% | IGROV1 ovarian 85.8% | OVCAR-3 ovarian 64.9% | HS 578T breast 71.7% | NCI/ADR-RES ovarian 81% | BT-549 breast 91.2% | MDA-MB-435 melanoma 93.5% | SW-620 colon 75.3% | MCF7 breast 87% | HCT-116 colon 74.1% | HCC-2998 colon 107% | KM12 colon 80.5%

CN(C)[C@@H]1C(=O)C(C(=O)NCc2nc3[nH]cnc(=S)c3[nH]2)=C(O)[C@@]2(O)C(=O)C3=C(O)c4c(O)cccc4[C@@](C)(O)[C@H]3C[C@@H]12
inactive: SR leukemia 12.5% | OVCAR-5 ovarian 36.3% | OVCAR-4 ovarian 39.8% | SK-OV-3 ovarian 19.9% | IGROV1 ovarian 12.5% | OVCAR-3 ovarian 38.7% | HS 578T breast 73.5% | NCI/ADR-RES ovarian 30.5% | T-47D breast 40.4% | BT-549 breast 54% | MDA-MB-435 melanoma 33.8% | SW-620 colon 73.8% | MCF7 breast 16.6% | HCT-116 colon 33.8% | HCC-2998 colon 16.3% | KM12 colon 68.5%
active: OVCAR-8 ovarian 7.48%

COC(=O)c1ccc2oc(NC(=O)c3ccc(Nc4ccc([N+](=O)[O-])cc4C)c([N+](=O)[O-])c3)nc2c1
inactive: SR leukemia 111% | RPMI-8226 leukemia 108% | OVCAR-5 ovarian 109% | OVCAR-4 ovarian 100% | SK-OV-3 ovarian 102% | IGROV1 ovarian 104% | OVCAR-3 ovarian 105% | HS 578T breast 93.2% | NCI/ADR-RES ovarian 106% | T-47D breast 96% | BT-549 breast 110% | MDA-MB-435 melanoma 100% | SW-620 colon 103% | MCF7 breast 97.6% | HCT-116 colon 106% | HCC-2998 colon 101% | KM12 colon 103%

C=C1C(=O)O[C@H]2[C@H]1CC/C(C=Nc1ccc(C(F)(F)F)cc1N)=C\CC[C@@]1(C)O[C@@H]21
active: SR leukemia -2.49% | RPMI-8226 leukemia -17% | OVCAR-3 ovarian -11.1% | HS 578T breast 7.74% | MDA-MB-435 melanoma 0.426% | SW-620 colon -32% | HCT-116 colon -77.1%
inactive: OVCAR-5 ovarian 31.5% | OVCAR-4 ovarian 23.3% | SK-OV-3 ovarian 65.4% | IGROV1 ovarian 27.7% | NCI/ADR-RES ovarian 23.4% | T-47D breast 14.8% | BT-549 breast 16.3% | MCF7 breast 10.7% | KM12 colon 20.3%

CCN1CCN(c2nc(NCCCNc3ccnc4cc(Cl)ccc34)c3ccccc3n2)CC1
inactive: OVCAR-5 ovarian 55.1% | OVCAR-4 ovarian 48% | SK-OV-3 ovarian 60% | IGROV1 ovarian 59.3% | OVCAR-3 ovarian 54% | HS 578T breast 78.8% | NCI/ADR-RES ovarian 92.6% | BT-549 breast 68.7% | MCF7 breast 23.2% | HCT-116 colon 20.7% | HCC-2998 colon 21.9% | KM12 colon 29.3%
active: SR leukemia -33.3% | RPMI-8226 leukemia -10% | T-47D breast -4.69% | MDA-MB-435 melanoma -81.7% | SW-620 colon 9.73%

COc1cc(-c2nc3ccccc3[nH]2)ccc1OCC(=O)N=Nc1c(O)[nH]c2ccc(Cl)cc12
inactive: NCI/ADR-RES ovarian 89.7%
active: SR leukemia -26.4% | RPMI-8226 leukemia -39.4% | OVCAR-5 ovarian -26.4% | OVCAR-4 ovarian -92.6% | SK-OV-3 ovarian -13.3% | IGROV1 ovarian -53.1% | OVCAR-3 ovarian -97.7% | HS 578T breast -60% | T-47D breast -52% | BT-549 breast 9.87% | MDA-MB-435 melanoma -71.1% | SW-620 colon -67.8% | MCF7 breast -76.9% | HCT-116 colon -83.6% | HCC-2998 colon -62.9% | KM12 colon -87.2%

CN(C)C(=S)N=Nc1c(O)[nH]c2ccccc12
inactive: OVCAR-5 ovarian 35.3% | OVCAR-4 ovarian 14.9% | SK-OV-3 ovarian 18.8% | HS 578T breast 13.4% | T-47D breast 25% | BT-549 breast 30.7% | MDA-MB-435 melanoma 40.3% | SW-620 colon 30.2% | MCF7 breast 17.8% | HCC-2998 colon 23.9% | KM12 colon 25.9%
active: SR leukemia -17.8% | OVCAR-8 ovarian -24.1% | IGROV1 ovarian -58.9% | OVCAR-3 ovarian 3.86% | NCI/ADR-RES ovarian -11.6% | HCT-116 colon 3.73%

C=C1C(=O)O[C@H]2[C@H]1CC/C(COC(=O)NCc1ccc(OC)c(OC)c1)=C\CC[C@@]1(C)O[C@@H]21
inactive: RPMI-8226 leukemia 25.1% | OVCAR-5 ovarian 85.1% | OVCAR-4 ovarian 42.3% | SK-OV-3 ovarian 101% | IGROV1 ovarian 61% | OVCAR-3 ovarian 19.9% | HS 578T breast 86.2% | NCI/ADR-RES ovarian 93.9% | T-47D breast 30.2% | BT-549 breast 75.2% | MDA-MB-435 melanoma 54.8% | SW-620 colon 14.1% | MCF7 breast 34.5% | KM12 colon 90.9%
active: SR leukemia 6.13% | HCT-116 colon 7.17%

Cc1ccc(C(SCC(N)C(=O)O)(c2ccccc2)c2ccc(C)cc2)cc1 (configuration not stated)
inactive: OVCAR-4 ovarian 61.5% | SK-OV-3 ovarian 28.6% | T-47D breast 27.1% | BT-549 breast 30.6% | SW-620 colon 15.9% | MCF7 breast 12.3%
active: SR leukemia -29.8% | OVCAR-8 ovarian -32.5% | OVCAR-5 ovarian 6.69% | IGROV1 ovarian -32% | OVCAR-3 ovarian -48% | HS 578T breast -45.6% | NCI/ADR-RES ovarian 7.01% | MDA-MB-435 melanoma -23.5% | HCT-116 colon 6.49% | HCC-2998 colon -20.5% | KM12 colon 2.64%

CCN(CC)c1ccc(/C=N\NC(=O)/C=C/C=C/c2ccc3c(c2)OCO3)c(O)c1
active: OVCAR-3 ovarian 4.95% | HCT-116 colon 7.86%
inactive: SR leukemia 17.6% | RPMI-8226 leukemia 53.6% | OVCAR-5 ovarian 60.9% | OVCAR-4 ovarian 15.3% | IGROV1 ovarian 38.2% | HS 578T breast 68.1% | NCI/ADR-RES ovarian 17.6% | T-47D breast 26.3% | BT-549 breast 51.8% | MDA-MB-435 melanoma 48.9% | SW-620 colon 32.3% | MCF7 breast 19.5% | HCC-2998 colon 54% | KM12 colon 30.2%
